# PubChem BioAssay (EPA / NIEHS)
# Active and inactive are the calls of the source. Rule for the calls: active = hit-call score of the fitted dose curve at least 0.9, where 1 is the maximum; inactive = score below 0.9.
# Biological target: Heat shock factor protein 1 (Homo sapiens) (UniProt Q00613)
# Assay: ATG_HSE_CIS: Attagene CIS-FACTORIAL HepG2 Assay for human Heat Shock Transcription Factor 1 (HSE) (AID 2282953)
# Conditions: HepG2 HSE cis-reporter, Attagene RNA transcription; actives raise or lower the signal
# Procedure: ATG_CIS is a cell-based, multiplexed-readout assay that uses HepG2, a human liver cell line, with measurements taken at 24 hours after chemical dosing in a 24-well plate.ATG_HSE_CIS is one of 52 assay component(s) measured or calculated from the ATG_CIS assay. It is designed to make measurements of mRNA induction, a form of inducible reporter, as detected with fluorescence intensity signals by Reverse transcription polymerase chain reaction (RT-PCR) and Capillary electrophoresis technology.Data from the assay component ATG_HSE_CIS was analyzed into 1 assay endpoint. This assay endpoint, ATG_HSE_CIS, was analyzed with bidirectional fitting relative to DMSO as the negative control and baseline of activity. Using a type of inducible reporter, measures of mRNA for gain or loss-of-signal activity can be used to understand the reporter gene at the transcription factor-level as they relate to the gene HSF1. Furthermore, this assay endpoint can be referred to as a primary readout, because this assay has produced multiple assay endpoints where this one serves a reporter gene function. To generalize the intended target to other relatable targets, this assay endpoint is annotated to the dna binding intended target family, where the subfamily is heat shock protein.
# Human liver HepG2 cells are transiently transfected with multiple reporter transcription units (MRTUs) in 6-well plates using FuGene 6 reagent (Roche; 3 ml FuGene/1 mg DNA). The MRTU constructs are regulated by a cis-regulating element (promoter). […] A major difference between the CIS and TRANS system is that in CIS activities of endogenous TFs are measured, whereas the TRANS assay evaluates changes in activities of exogenous, chimeric NR-Gal4 proteins. […] At the end of 24 hour incubation, total RNA was isolated using TriZol reagent (Invitrogen). The isolated RNA is then reverse-transcribed using oligo(dT) primer and Mo-MLV reverse transcriptase (Invitrogen) with DNAse I (Ambion) treatment for 30 min. The one-tenth of the produced cDNA was amplified by PCR using Taq DNA polymerase (Invitrogen) and two reporter sequence-specific primers. The PCR products were fluorescently labeled by primer extension with 6-arboxyfluorescein (6-FAM) 5'-labeled reporter sequence-specific primer (2 min at 95 C, 20 s at 68 C and 10 min at 72 C) and these products were digested with 5U of HpaI (New England Biolabs) for 2h at 37 C. The fragments were purified using Qiaquick PCR columns (Qiagen), analyzed on an ABI 3130xL genetic analyzer (Applied Biosystems) with peak positions identified by using a set of X-rhodamine (ROX)-labeled MapMarker1000 molecular weight standards (BioVentures). The raw capillary electrophoresis data was processed using Attagraph software (Attagene).
# Chain of Heat shock factor protein 1 (Homo sapiens) (Q00613 whole entry, looked up): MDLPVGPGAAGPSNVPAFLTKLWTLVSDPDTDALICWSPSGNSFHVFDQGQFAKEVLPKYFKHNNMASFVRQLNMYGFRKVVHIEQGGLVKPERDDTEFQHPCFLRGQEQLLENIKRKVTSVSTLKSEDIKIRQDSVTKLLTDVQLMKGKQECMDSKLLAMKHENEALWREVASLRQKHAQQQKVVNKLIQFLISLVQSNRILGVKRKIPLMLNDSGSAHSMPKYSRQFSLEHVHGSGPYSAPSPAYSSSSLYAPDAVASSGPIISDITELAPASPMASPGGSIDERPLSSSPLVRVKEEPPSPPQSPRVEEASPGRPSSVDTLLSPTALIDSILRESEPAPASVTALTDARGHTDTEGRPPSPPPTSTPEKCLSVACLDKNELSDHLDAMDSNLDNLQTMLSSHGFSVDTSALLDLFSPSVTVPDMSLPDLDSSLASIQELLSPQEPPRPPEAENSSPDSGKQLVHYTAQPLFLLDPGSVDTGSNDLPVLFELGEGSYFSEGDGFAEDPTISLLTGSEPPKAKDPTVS
Compound,outcome,AC50
CN(C1CCCCC1)C1CCCCC1,inactive,
CC(O)(CS(=O)(=O)c1ccc(F)cc1)C(=O)Nc1ccc(C#N)c(C(F)(F)F)c1 (stereo not given),inactive,
O=C/C(Cl)=C(/Cl)C(=O)O,,151 µM (active)
CNC(=O)CSP(=O)(OC)OC,inactive,
C=CCc1ccccc1O,inactive,
CC(C)CP(=S)(S)CC(C)C,inactive,
O=[N+]([O-])c1c2ccccc2cc2ccccc12,inactive,
O=C1C[C@@H]2OCC=C3CN4CC[C@]56c7ccccc7N1[C@H]5[C@H]2[C@H]3C[C@H]46,inactive,
O=C(O)COc1ccc(Cl)cc1,inactive,
CC(C)(C)c1cc([N+](=O)[O-])cc(C(C)(C)C)c1O,inactive,
CCCCCCCCCCCCCl,inactive,
CCOc1ccc(N)cc1,inactive,
CC(C=O)Cc1ccc2c(c1)OCO2 (stereo not given),inactive,
C=CCN=C=S,inactive,
C#CCOC(=O)/C=C(C)/C=C/CC(C)CCCC(C)C (stereo not given),inactive,
Cc1cc(C(F)(C(F)(F)F)C(F)(F)F)ccc1NC(=O)c1cccc(I)c1C(=O)NC(C)(C)CS(C)(=O)=O,inactive,
ClCCCCl,inactive,
Cc1cc(-c2cc(C)c(N)c(C)c2)cc(C)c1N,inactive,
CCOCn1c(-c2ccc(Cl)cc2)c(C#N)c(Br)c1C(F)(F)F,,53.2 µM (active)
N#CCCC(Br)(C#N)CBr (stereo not given),,62.9 µM (active)

Compound,outcome,AC50
Cc1c([N+](=O)[O-])c(C)c([N+](=O)[O-])c(C(C)(C)C)c1[N+](=O)[O-],inactive,
O=[N+]([O-])c1cccc2ccccc12,inactive,
CCOC(=O)OC1=C(c2cc(C)ccc2C)C(=O)NC12CCC(OC)CC2 (stereo not given),inactive,
Nc1cccnc1,inactive,
Nc1c(Oc2ccccc2)cc(O)c2c1C(=O)c1ccccc1C2=O,inactive,
CC1(C)[C@H](/C=C2\CCSC2=O)[C@@H]1C(=O)OCc1coc(Cc2ccccc2)c1,inactive,
Cc1ccc(OP(=O)(Oc2ccc(C)cc2C)Oc2ccc(C)cc2C)c(C)c1,inactive,
CCCSP(=S)(OCC)Oc1ccc(SC)cc1 (stereo not given),inactive,
COP(=S)(OC)Oc1cc(Cl)c(I)cc1Cl,,62.1 µM (active)
O=[N+]([O-])c1ccc(Nc2ccccc2)cc1,inactive,
Cc1ccc2nc3sc(=O)sc3nc2c1,,12.3 µM (active)
c1ccc2c(c1)Oc1ccccc1O2,inactive,
CN(CCCC(O)c1cccnc1)N=O (stereo not given),inactive,
CC(C)(c1ccccc1)c1cc(-n2nc3ccccc3n2)c(O)c(C(C)(C)c2ccccc2)c1,inactive,
CCCCN(CCCC)C(=S)S,,47.9 µM (active)
OC[P+](CO)(CO)CO,inactive,
CCOP(=S)(OCC)SCSc1cc(Cl)ccc1Cl,inactive,
CCC(C)(C#N)N=NC(C)(C#N)CC (stereo not given),inactive,
CCCCCCCCCCBr,inactive,
O=C=Nc1ccc(Cl)cc1,inactive,
